Structures are written as SMILES. Records with an inconclusive call do not appear. Entries that show only a call come without a potency. Active and inactive are the calls of the source. Calls come from the whole dose curve; as a rule, active = well fitted inhibition curve with a large enough effect; inconclusive = small, poorly fitted or top-dose-only effect; inactive = flat fitted curve, though single readings scatter.

For the test, the system named is CRL-7250. Description: qHTS assay to identify novel small-molecules to repurpose for Merkel cell carcinoma treatment (AID 1296009). Note: nearly all actives have a fitted effect of over 60% in size. To be noted: MCC and control cell lines, CellTiter-Glo viability, 72 h; series mostly up to 92 µM. In outline: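 72 hr, 37 degree celsius; NPC 8-pt / MIPE 11-pt dose response; compound pinned in DMSO; CellTiter-Glo, 10 min RT, luminescence; normalized to no-cell and DMSO controls.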
For the molecule `CC1(C)C2CCC1(C)C(OC(=O)C(O)(CC(=O)O)CC(=O)O)C2` (stereo not given), the Potency result is “inactive”.
With `COCC1OC(OC(C)(C)C2CCC3(C)C=C(C4CCC5C4(C)CC(O)C4OC(C(C)(C)O)CCC45C)CCC3O2)C(NC(C)=O)C(O)C1O` (stereo not given), the Potency entry was “inactive”.
Turning to `C=C1CC[C@H]2[C@@](C)(CCC(OC3OC(CO)C(O)C(O)C3O)[C@@]2(C)CO)C1C(=O)CC1=CCOC1=O` (stereo not given in full), the Potency entry was “inactive”.
As to `CC1(C)CC[C@]2(C(=O)O[C@@H]3O[C@H](CO[C@@H]4O[C@H](CO)[C@@H](O)[C@H](O)[C@H]4O)[C@@H](O)[C@H](O[C@@H]4O[C@H](CO)[C@@H](O)[C@H](O)[C@H]4O)[C@H]3O)CC[C@]3(C)C(=CCC4[C@@]5(C)CC[C@H](O[C@@H]6OC[C@@H](O)[C@H](O)[C@H]6O)[C@@](C)(C(=O)O)C5CC[C@]43C)[C@@H]2C1` (stereo not given in full), the outcome was “inactive [at 9.27 µM]”.
For the molecule `CC(O)C(C)n1ncn(-c2ccc(N3CCN(c4ccc(OCC5COC(Cn6cncn6)(c6ccc(Cl)cc6Cl)O5)cc4)CC3)cc2)c1=O` (stereo not given), the Potency entry was “inactive”.
For the molecule `CO[C@@H]1CC[C@H](OC[C@]2(COC(=O)c3ccc(C)[nH]3)[C@H](OC(C)=O)CC[C@@]3(C)[C@@H]4CC=C(C)[C@@H](C5=C(O)C(=O)OC5O)[C@]4(C)CC[C@@H]32)O[C@H]1C` (stereo not given in full), the Potency result is “inactive”.
For the molecule `C[C@@H]1CCC2C(C)(C)[C@H](O)CC[C@]2(C)[C@@]12Cc1c(O)cc3c(c1O2)CN([C@@H](CCC(=O)O)C(=O)O)C3=O` (stereo not given in full), the Potency result is “inactive”.
As for `Cc1ncc([N+](=O)[O-])n1C[C@H](O)CN1CCOCC1`, the Potency entry was “inactive”.
`CC(=O)O[C@@H]1[C@H]2[C@@H](OC(=O)c3ccccc3)[C@@H](C)C[C@]2(O)[C@H](OC(C)=O)[C@@]2(C)[C@@H]3CC(C)(C)C(=O)[C@]3(OC(C)=O)C[C@@]12C`: the Potency result is “inactive”.
Same read-out and setting: the same measure for `CC(C)(C)NS(=O)(=O)c1cncc(-c2cc(F)c3nc(N)nn3c2)c1`: “inactive”; for `C=CC1(C)CC2=CCC3C(C)(C(=O)O)CCCC3(C)C2CC1OC(C)=O` (stereo not given): “inactive”.
Same read-out and setting: the same measure for `OC[C@H]1O[C@@H](OCc2ccccc2)[C@H](O[C@@H]2OC[C@@H](O)[C@H](O)[C@H]2O)[C@@H](O)[C@@H]1O`: “inactive”; for `Cn1ccnc1CCOC(c1cc2nccc(C(=O)O)c2[nH]1)c1ccccc1Cl` (stereo not given): “inactive”.
As for `c1ccc(C(OC2CCN(CCCc3nn[nH]n3)CC2)c2ccccc2)cc1`, the Potency result was “inactive”.
Regarding `CC(C)C1NC(=O)C2CCCN2C1=O` (stereo not given), the Potency entry was “inactive”.
`C=C1[C@H]2[C@H](O[C@@H]3O[C@H](COC(=O)/C=C/c4cc(OC)c(O)c(OC)c4)[C@@H](O)[C@H](O)[C@H]3O)OC=C(C(=O)O)[C@H]2C[C@@H]1O`: the Potency entry is “inactive”.
On to `CCn1nnnc1NCc1ccc(C(C)C)cc1`, for which the Potency entry was “inactive”.
For the molecule `CC1=C[C@@H]2[C@H]3[C@@H]4O[C@@](C)(CC[C@H]4O)[C@H]3CC(=O)[C@]23C(=O)N[C@@H](CC(C)C)[C@@H]3[C@@H]1C`, the Potency result was “inactive”.
The same measure, in the same setting: the entry for `C[C@@H]1CC[C@@]23CC[C@]4(C)[C@@](C=CC5[C@@]6(C)CC[C@H](O)C(C)(C)C6CC[C@]54C)(OC2=O)C3[C@H]1C` (stereo not given in full) is “inactive”.
On the same count and under the same terms, the same measure for `Clc1ccc2c(c1)C1=NCCN1c1c(-c3noc(C4CC4)n3)ncn1-2`: “inactive”.
As for `C=C1CCC2C(C)(C)CC(=O)CC2(C)C1CCC(C)CCOC(C)=O` (stereo not given), the Potency result is “inactive”.
`CC(C)OC(=O)N1CCC(Oc2ncnc3c2cnn3-c2ccc(S(C)(=O)=O)cc2F)CC1`: the Potency result was “inactive”.
On to `CC1(C)CC=C(c2cnc3ccccc3c2)c2cc(C(=O)Nc3ccc(C(=O)O)cc3)ccc21`, for which the Potency result is “inactive”.
`COc1c(OC2OC(CO)C(O)C(O)C2O)ccc(O)c1C(=O)OCc1ccccc1O[C@@H]1O[C@H](CO)[C@@H](O)[C@H](O)[C@H]1O` (stereo not given in full): the Potency entry was “inactive”.
Same read-out and setting: the same measure for `OCC(O)C(c1c[nH]c2ccccc12)c1c[nH]c2ccccc12` (stereo not given): “inactive”; for `O=C(O)c1cc(-c2c(-c3ccccc3)nn3ccccc23)n[nH]c1=O`: “inactive”; for `C=C1CC[C@@H]2[C@@](C)(CO[C@@H]3O[C@H](CO)[C@@H](O)[C@H](O)[C@H]3O)[C@H](O)CC[C@@]2(C)[C@@H]1CC/C(C)=C/CO[C@@H]1O[C@H](CO)[C@@H](O)[C@H](O)[C@H]1O`: “inactive”.
With `COC(=O)C(CC1CCCC1)c1ccc(S(C)(=O)=O)cc1` (stereo not given), the Potency entry is “inactive”.
On the same count and under the same terms, the same measure for `COc1cc(CC2COC(c3ccc(OC4OC(CO)C(O)C(O)C4O)c(OC)c3)C2CO)ccc1O` (stereo not given): “inactive”.
As to `C=C1C[C@]23C[C@H]1CC[C@H]2[C@]1(C)CCC[C@@](C)(C(=O)O)[C@H]1[C@@H]3C(=O)O`, the Potency result is “inactive”.
With `C[C@@H]1O[C@@H](O[C@H]2[C@H](O[C@H]3[C@H](O[C@H]4CC[C@@]5(CO)C(CC[C@]6(C)C5CC=C5C7CC(C)(C)C[C@@H](O)[C@]7(C)CC[C@]56C)C4(C)C)O[C@H](C(=O)O)[C@@H](O)[C@@H]3O)OC[C@@H](O)[C@@H]2O)[C@H](O)[C@H](O)[C@H]1O` (stereo not given in full), the outcome is “inactive [at 9.27 µM]”.
In the case of `CC(CC12CCCN1C(=O)C1CCCN1C2=O)OC(N)=O` (stereo not given), the Potency entry is “inactive”.
Take `CCCCCOC(=O)Nc1nc(=O)n(C2O[C@H](C)[C@@H](O)[C@H]2O)cc1F` (stereo not given in full): the Potency result was “inactive”.
Still for that read-out and setting: the same measure for `COC(=O)[C@@]1(O)C=CC[C@@H]2[C@@]3(C)C[C@@H](c4ccoc4)OC(=O)[C@H]3CC[C@]21C`: “inactive”; for `CCC(C)/C=C(C)/C=C/C1=CC2=C(Cl)C(=O)C(C)(OC(C)=O)C(=O)C2=CN1C1CCCCN(C(CCC(N)=O)C(=O)O)C1=O` (stereo not given): “inactive”.
With `COc1cc(C2OCC3(O)C(c4ccc(O[C@@H]5O[C@H](CO)[C@@H](O)[C@H](O)[C@H]5O)c(OC)c4)OCC23O)ccc1O` (stereo not given in full), the Potency result is “inactive”.
The same measure, in the same setting: the entry for `CC(=O)O[C@]1(C(C)=O)CC[C@H]2[C@@H]3CCC4=CC(=O)CCC4=C3[C@@H](c3ccc(N(C)C)cc3)C[C@@]21C` is “inactive”.
For the molecule `CCC/C=C/C(=O)O[C@H]1CC(C)(C)CC2[C@@]13[C@H](O)C[C@]1(C)[C@@]2(CCC2[C@@]4(C)CC[C@H](O[C@@H]5O[C@H](C(=O)O)[C@@H](O)[C@H](O[C@@H]6O[C@H](CO)[C@H](O)[C@H](O)[C@H]6O[C@@H]6O[C@@H](C)[C@H](O)[C@@H](O)[C@H]6O[C@@H]6OC[C@](O)(CO)[C@H]6O)[C@H]5O[C@@H]5O[C@H](CO)[C@H](O)[C@H](O)[C@H]5O)C(C)(C)C4CC[C@]21C)O[C@H]3O` (stereo not given in full), the outcome is “inactive [at 9.27 µM]”.
Consider `C=CC1(C)C=C2C(O)CC3C(C)(C(=O)O)CCCC3(C)C2CC1` (stereo not given), for which the Potency result is “inactive”.
Consider `Cc1ccc(Sc2cncc3sc(C(N)=O)cc23)cc1`, for which the Potency result was “inactive”.

(Values after PubChem BioAssay (NCATS).)
